The text below walks through data of PubChem BioAssay (EPA / NIEHS).

A word on the AC50: it is the concentration giving half of the maximal activity seen.

Where “and” joins values, the source holds several entries; their conditions need not be identical. Identical values can stand only once. Calls of active or inactive are those of the source. How the source made its calls: active means hit-call score of the fitted dose curve at least 0.9, where 1 is the maximum; inactive means score below 0.9.

Read-out in the experiment: Matrix Metallopeptidase 9 (MMP9), MMP9 (gene 4318)
Description: BSK_KF3CT_MMP9: BioMAP Diversity Plus: KF3CT Assay for Matrix Metallopeptidase 9 (MMP9) Biomarker Activity (AID 2283074).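 On AC50: MMP9 protein level quantified by ELISA in the co-culture.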 The settings on record: primary human keratinocytes with fibroblasts; actives raise or lower the signal. In outline:
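Human keratinocyte/foreskin fibroblast co-culture; compound added; 24 h; MMP-9 by ELISA; bidirectional fit vs DMSO baseline.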
Regarding `O=c1c2ccccc2oc2ccccc12`, the result was inactive.
Still for that read-out and setting: the result for `COCc1c(C(C)C)nc(C(C)C)c(/C=C/[C@@H](O)C[C@@H](O)CC(=O)O)c1-c1ccc(F)cc1` reads “inactive”; that for `O=Nc1ccc(O)cc1`, “inactive”; that for `N#[N+]c1ccc2c(S(=O)(=O)[O-])cccc2c1O`, “inactive”.
Turning to `C#CC1(O)CC[C@H]2[C@@H]3CCC4=CCCC[C@@H]4[C@H]3CC[C@@]21C` (stereo partly specified), the AC50 was 31.9 µM (active).
Still for that read-out and setting: in the case of `O=C(Cl)c1cc(C(=O)Cl)cc(C(=O)Cl)c1` it was 32.3 µM (active).
For the molecule `CC(C)C(=O)C(C)C`, the result was inactive.
In the case of `C=CC(=O)OCC(Br)CBr` (stereo unspecified), the AC50 is 28.1 µM (active).
As to `CCOC(=O)c1ccccc1C(=C1C=C(Br)C(=O)C(Br)=C1)c1cc(Br)c(O)c(Br)c1`, the AC50 was 3.55 µM (active) and 3.24 µM (active).
The same measure, in the same setting: in the case of `c1ccc2c(c1)ccc1ncccc12` it was 20 µM (active).
Take `CCCCC(CC)COC(=O)c1ccccc1O` (stereo unspecified): the outcome was inactive.
Turning to `CCCCCCCCCCCCCCCC[N+](C)(C)CC`, the AC50 is 1.68 µM (active).
With `COc1ccc2nc(N)sc2c1`, the result was inactive.
As for `CC(C)(c1cc(Br)c(OCCO)c(Br)c1)c1cc(Br)c(OCCO)c(Br)c1`, the half-maximal activity concentration (AC50) was 7.47 µM (active).
On the same count and under the same terms, in the case of `CCCCC/C=C\C/C=C\CCCCCCCC(=O)OC` it was 26.7 µM (active); in that of `Nc1ccc(N)c(Cl)c1`, 20 µM (active) and 18.3 µM (active).
`CC1OC1C1CCC2(C)OC2C1` (stereo unspecified): the result was inactive.
Still for that read-out and setting: in the case of `C=C[Si](OC(C)=O)(OC(C)=O)OC(C)=O` it was “inactive”; in that of `S=C(NC1CCCCC1)NC1CCCCC1`, “inactive”.
`C/C=C\C/C=C/CCCCCCCCOC(C)=O`: the AC50 was 29.5 µM (active).
With `CCCCC(CC)COCC1CO1` (stereo unspecified), the result was inactive.
`CCO[Si](CCCN=C=O)(OCC)OCC`: the outcome was inactive.
Same read-out and setting: the result for `CO[Si](OC)(OC)c1ccccc1` reads “inactive”.
Same read-out and setting: the result for `CCCCNc1ccc(NCCCC)c2c1C(=O)c1ccccc1C2=O` reads “inactive”; that for `CCO[Si](C)(OCC)OCC`, “inactive”; that for `O=C1CCCN1CCO`, “inactive”.
As to `CN1C(=O)N(C)C(O)C1O` (stereo unspecified), the result was inactive.
In the case of `C=CCOc1c(Br)cc(Br)cc1Br`, the AC50 is 20 µM (active).
Turning to `CCCCCCCCc1ccc(Nc2ccc(CCCCCCCC)cc2)cc1`, the result was inactive.
`O=C(c1ccc(O)cc1)c1ccc(O)cc1O`: the AC50 was 18.4 µM (active) and 11.2 µM (active).
As to `CCOc1nc(F)cc2nc(S(=O)(=O)Nc3c(Cl)cccc3C(=O)OC)nn12`, the outcome was inactive.
Still for that read-out and setting: the result for `C=CC=CC=CCCCCC` reads “inactive”.
As for `c1ccc(-c2ccccn2)nc1`, the outcome was inactive.
Same read-out and setting: in the case of `C=CCOCC(O)CCl` (stereo unspecified) it was “inactive”.
Same read-out and setting: in the case of `c1ccc2c(c1)ccc1cc3c(ccc4ccccc43)cc12` it was “inactive”; in that of `O=C(Nc1ccccc1SSc1ccccc1NC(=O)c1ccccc1)c1ccccc1`, “inactive”.
